Laboratory results published in PubChem BioAssay AID1159580 (chemical genetic matrix, 2015).
Hit rate of the full screen: of about 5,500 compounds, about 2,000 (36%) were called active. Inconclusive results (about 18%) are left out. This is one part of the list. A number with no mark means an inactive call. No stated cut-off is given here; in the data, active means normalized growth mostly below about 0.91 (no sharp cut-off); inconclusive means no clear call, values can overlap the other calls; inactive means mostly above about 0.92.

Experiment: chemical genetic growth profiling, strain panel (AID 1159580);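 further: tested at 20 µM; growth read once vehicle control cultures reached saturation at 30 °C; 1 = growth at the plate median or of vehicle wells; lower values mean less growth of the strain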
Settings: growth OD

Work on `COc1ccc(C2CC(=O)c3ccc(OC)cc3O2)cc1` (centres undefined) yielded a normalized growth (S. cerevisiae deletion strains, locus YKL068W, hits give low values) of 0.97, a normalized growth (S. cerevisiae deletion strains, locus YKL085W, strain MDH1 (second series), hits give low values) of 0.982 and a normalized growth (S. cerevisiae deletion strains, locus YKL085W, strain MDH1, hits give low values) of 0.982. The normalized growth (S. cerevisiae deletion strains, locus YKL160W, strain elf1, hits give low values) was 0.908, the normalized growth (S. cerevisiae deletion strains, locus YKL190W, strain CNB1, hits give low values) was 0.948 and the normalized growth (S. cerevisiae deletion strains, locus YKR001C, strain vps1, hits give low values) was 0.876 (active). The normalized growth (S. cerevisiae deletion strains, locus YKR026C, strain gcn3, hits give low values) was 0.931, the normalized growth (S. cerevisiae deletion strains, locus YKR091W, strain srl3, hits give low values) was 0.968 and the normalized growth (S. cerevisiae deletion strains, locus YLL001W, strain dnm1, hits give low values) was 0.938. For the same compound, the normalized growth (S. cerevisiae deletion strains, locus YLL026W, hits give low values) was 0.932, the normalized growth (S. cerevisiae deletion strains, locus YLL041C, strain sdh2, hits give low values) was 0.958 and the normalized growth (S. cerevisiae deletion strains, locus YLR027C, strain aat2, hits give low values) was 0.93. For the same compound, the normalized growth (S. cerevisiae deletion strains, locus YLR039C, strain RIC1, hits give low values) was 0.811, the normalized growth (S. cerevisiae deletion strains, locus YLR058C, strain SHM2, hits give low values) was 0.901 and the normalized growth (S. cerevisiae deletion strains, locus YLR102C, strain apc9, hits give low values) was 0.951. For the same compound, the normalized growth (S. cerevisiae deletion strains, locus YLR113W, strain HOG1, hits give low values) was 0.851 (active), the normalized growth (S. cerevisiae deletion strains, locus YLR221C, strain rsa3, hits give low values) was 0.899 (active) and the normalized growth (S. cerevisiae deletion strains, locus YLR258W, strain gsy2, hits give low values) was 0.91 (active). For the same compound, the normalized growth (S. cerevisiae deletion strains, locus YLR262C, strain YPT6 (second series), hits give low values) was 0.912, the normalized growth (S. cerevisiae deletion strains, locus YLR262C, strain YPT6, hits give low values) was 0.872 and the normalized growth (S. cerevisiae deletion strains, locus YLR268W, strain sec22, hits give low values) was 0.832 (active). The normalized growth (S. cerevisiae deletion strains, locus YLR320W, strain mms22, hits give low values) was 0.742 (active), the normalized growth (S. cerevisiae deletion strains, locus YLR330W, strain CHS5, hits give low values) was 0.844 (active) and the normalized growth (S. cerevisiae deletion strains, locus YLR342W, strain FKS1 (second series), hits give low values) was 0.705 (active). It also gave a normalized growth (S. cerevisiae deletion strains, locus YLR342W, strain FKS1, hits give low values) of 0.936, a normalized growth (S. cerevisiae deletion strains, locus YLR357W, strain rsc2, hits give low values) of 0.902 and a normalized growth (S. cerevisiae deletion strains, locus YLR370C, strain arc18, hits give low values) of 0.947. The normalized growth (S. cerevisiae deletion strains, locus YLR371W, strain rom2, hits give low values) was 0.938, the normalized growth (S. cerevisiae deletion strains, locus YLR384C, strain iki3, hits give low values) was 0.952 and the normalized growth (S. cerevisiae deletion strains, locus YLR418C, strain cdc73, hits give low values) was 0.66 (active). The normalized growth (S. cerevisiae deletion strains, locus YML016C, strain PPZ1, hits give low values) was 0.959, the normalized growth (S. cerevisiae deletion strains, locus YML032C, strain rad52, hits give low values) was 0.889 (active) and the normalized growth (S. cerevisiae deletion strains, locus YML120C, strain ndi1, hits give low values) was 0.869 (active). For the same compound, the normalized growth (S. cerevisiae deletion strains, locus YML124C, strain tub3, hits give low values) was 0.952, the normalized growth (S. cerevisiae deletion strains, locus YMR058W, strain fet3, hits give low values) was 0.932 and the normalized growth (S. cerevisiae deletion strains, locus YMR078C, strain ctf18, hits give low values) was 0.93. The normalized growth (S. cerevisiae deletion strains, locus YMR125W, strain sto1, hits give low values) was 0.967, the normalized growth (S. cerevisiae deletion strains, locus YMR129W, hits give low values) was 0.956 and the normalized growth (S. cerevisiae deletion strains, locus YMR205C, strain PFK2, hits give low values) was 0.842 (active). The normalized growth (S. cerevisiae deletion strains, locus YMR223W, strain ubp8, hits give low values) was 0.92, the normalized growth (S. cerevisiae deletion strains, locus YMR231W, strain pep5, hits give low values) was 0.993 and the normalized growth (S. cerevisiae deletion strains, locus YMR263W, strain SAP30, hits give low values) was 0.869 (active). The normalized growth (S. cerevisiae deletion strains, locus YMR307W, strain GAS1, hits give low values) was 0.649, the normalized growth (S. cerevisiae deletion strains, locus YNL067W, strain RPL9B, hits give low values) was 0.87 and the normalized growth (S. cerevisiae deletion strains, locus YNL071W, strain lat1, hits give low values) was 0.727 (active). The normalized growth (S. cerevisiae deletion strains, locus YNL128W, strain TEP1, hits give low values) was 0.9, the normalized growth (S. cerevisiae deletion strains, locus YNL153C, strain GIM3, hits give low values) was 0.847 (active) and the normalized growth (S. cerevisiae deletion strains, locus YNL183C, strain NPR1, hits give low values) was 0.802 (active). The normalized growth (S. cerevisiae deletion strains, locus YNL209W, strain ssb2, hits give low values) was 0.965, the normalized growth (S. cerevisiae deletion strains, locus YNL233W, strain BNI4, hits give low values) was 0.804 (active) and the normalized growth (S. cerevisiae deletion strains, locus YNL248C, strain rpa49, hits give low values) was 0.921. It also gave a normalized growth (S. cerevisiae deletion strains, locus YNL250W, strain rad50, hits give low values) of 0.939, a normalized growth (S. cerevisiae deletion strains, locus YNL271C, strain bni1, hits give low values) of 0.937 and a normalized growth (S. cerevisiae deletion strains, locus YNL298W, strain CLA4, hits give low values) of 0.934. For the same compound, the normalized growth (S. cerevisiae deletion strains, locus YNL307C, strain MCK1, hits give low values) was 0.668 (active), the normalized growth (S. cerevisiae deletion strains, locus YNL322C, strain KRE1 (second series), hits give low values) was 0.969 and the normalized growth (S. cerevisiae deletion strains, locus YNR049C, strain mso1, hits give low values) was 0.97. The normalized growth (S. cerevisiae deletion strains, locus YNR052C, strain pop2, hits give low values) was 0.944, the normalized growth (S. cerevisiae deletion strains, locus YOL006C, strain TOP1, hits give low values) was 0.394 (active) and the normalized growth (S. cerevisiae deletion strains, locus YOL012C, strain htz1) was 0.489. The normalized growth (S. cerevisiae deletion strains, locus YOL147C, strain pex11, hits give low values) was 0.94, the normalized growth (S. cerevisiae deletion strains, locus YOR001W, strain rrp6, hits give low values) was 0.917 and the normalized growth (S. cerevisiae deletion strains, locus YOR061W, strain CKA2, hits give low values) was 0.955. The normalized growth (S. cerevisiae deletion strains, locus YOR069W, strain VPS5, hits give low values) was 0.979, the normalized growth (S. cerevisiae deletion strains, locus YOR070C, strain gyp1, hits give low values) was 0.934 and the normalized growth (S. cerevisiae deletion strains, locus YOR080W, strain dia2, hits give low values) was 0.957. For the same compound, the normalized growth (S. cerevisiae deletion strains, locus YOR083W, strain WHI5, hits give low values) was 0.865 (active), the normalized growth (S. cerevisiae deletion strains, locus YOR106W, strain vam3, hits give low values) was 0.887 and the normalized growth (S. cerevisiae deletion strains, locus YOR136W, strain idh2, hits give low values) was 0.954. The normalized growth (S. cerevisiae deletion strains, locus YOR144C, strain elg1, hits give low values) was 0.938, the normalized growth (S. cerevisiae deletion strains, locus YOR184W, strain ser1, hits give low values) was 0.799 (active) and the normalized growth (S. cerevisiae deletion strains, locus YOR231W, strain MKK1, hits give low values) was 0.881. The normalized growth (S. cerevisiae deletion strains, locus YOR265W, strain rbl2, hits give low values) was 0.952, the normalized growth (S. cerevisiae deletion strains, locus YOR270C, strain vph1, hits give low values) was 0.675 (active) and the normalized growth (S. cerevisiae deletion strains, locus YOR290C, strain snf2, hits give low values) was 0.822 (active). For the same compound, the normalized growth (S. cerevisiae deletion strains, locus YOR316C, strain cot1, hits give low values) was 0.939, the normalized growth (S. cerevisiae deletion strains, locus YPL051W, strain arl3, hits give low values) was 0.887 (active) and the normalized growth (S. cerevisiae deletion strains, locus YPL055C, strain LGE1, hits give low values) was 0.754 (active). The normalized growth (S. cerevisiae deletion strains, locus YPL078C, strain atp4, hits give low values) was 0.888 (active), the normalized growth (S. cerevisiae deletion strains, locus YPL106C, strain sse1, hits give low values) was 0.856 and the normalized growth (S. cerevisiae deletion strains, locus YPL240C, strain hsp82, hits give low values) was 0.951. The normalized growth (S. cerevisiae deletion strains, locus YPL241C, strain CIN2, hits give low values) was 0.985, the normalized growth (S. cerevisiae deletion strains, locus YPL256C, strain CLN2, hits give low values) was 0.882 and the normalized growth (S. cerevisiae deletion strains, locus YPR119W, strain clb2, hits give low values) was 0.969. The normalized growth (S. cerevisiae deletion strains, locus YPR141C, strain kar3, hits give low values) was 0.975, the normalized growth (S. cerevisiae deletion strains, locus YPR163C, strain tif3, hits give low values) was 0.797 (active) and the normalized growth (S. cerevisiae deletion strains, locus YPR167C, strain met16, hits give low values) was 0.889 (active). The normalized growth (S. cerevisiae deletion strains, strain wtn01, hits give low values) was 0.887 (active) and the normalized growth (S. cerevisiae strains, strain wild type, hits give low values) was 0.89 (active).
